# Source: PubChem (National Center for Advancing Translational Sciences (NCATS))
# HT1080 IDH1KD tx = toxicity to HT-1080 IDH1 knockdown cells (counter line) | HT-1080 IDH1 knockdown viability, ATP luminescence, 48 h | Potency, µM (highest dose often 46.1 µM), most hits filed as cytotoxic | 2% of 360,000 active
#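 IDH1KD HT-1080 cells, 750/well, RPMI + 5% FBS; compound pinned after 2 h settling; 48 h, 37 °C; CellTiter-Glo luminescence; % activity normalised to DMSO and no-cell wells; curves fitted, classed by r2 and efficacy.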
# HT1080-NT tox = kills 2HG-producing HT-1080-NT fibrosarcoma cells; Potency, µM (doses to about 46.1 µM), usual class: cytotoxic; 1.6% of 360,000 active; HT-1080-NT fibrosarcoma viability, CellTiter-Glo ATP luminescence, 48 h;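 further: NT is the 2HG producing partner of a matched IDH1 knockdown line; nearly all actives have a fitted effect of over 55% in size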
#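 750 cells/well, RPMI + 5% FBS; 2 h settle, compound pin-transfer, 48 h at 37 degrees C. CellTiter-Glo 10 min RT, luminescence. Normalized to DMSO and media-only wells.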
# HepG2 viability = kills HepG2 cells in TGF-b inhibitor counter-screen | HepG2 CAGA-GFP viability, ATP luminescence, 18 h | Potency, µM (top dose mostly 46.1 µM), usual class: cytotoxic | 0.76% of 410,000 active | AID 588856
#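 HepG2 CAGA-GFP cells (1000/well, DMEM with 1% FBS) received compound, then TGF-beta at 500 pg/mL final, and were incubated 18 hours at 37 degrees C. Viability was read by CellTiter-Glo luminescence. Media-only wells were set as complete cell-killing and DMSO as no toxicity.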
# Giardia kill = Giardia lamblia killing | Giardia lamblia trophozoite viability | activity change, % at 7.66 µM, hits read low | 0.15% of 340,000 active; in the data active means activity change below about -80%; inconclusive means between about -30% and that limit;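 further: parasites exposed to compound for two days anaerobically before the ATP read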
#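 ATP-content bioluminescence gauges trophozoite survival. Cells (100/well) receive compound and incubate anaerobically for 48 hrs at 37 deg C; detection reagent follows for 15-30 min at room temperature.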
# IL1B secr inh = blocks inflammasome-driven IL-1 beta release; THP-1 LPS/ATP IL-1B secretion, AlphaLISA, 16 h; stronger effect = lower value; activity change, % at 57.5 µM; 4.7% of 360,000 active; AID 743279; in the data active means activity change below about -50%; inconclusive means mostly about -30% to -49%
#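 Secreted IL-1B measured by AlphaLISA bead assay after 16 h compound exposure of THP-1 cells; compounds (final up to 57.5 uM) added 1 h before LPS (250 ng/mL) and ATP (1.25 mM) stimulation; lower signal means less secretion.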
# TGFb inhibitor = TGF-b pathway inhibition; HepG2 CAGA-GFP TGF-b/SMAD3 reporter, GFP fluorescence, 18 h; TGF-beta stimulated, 500 pg/mL final; Potency, µM (series often up to 46.1 µM), hits mostly inhibitors; 1.2% of 410,000 active; AID 588855; further: nearly all actives have a fitted effect of over 65% in size
#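 Read-out: total well GFP (ex488/em500-530) summed from mean per-cell fluorescence. Cells: HEPG2 CAGA-GFP, 1% FBS DMEM, 18 h at 37 degrees C with 500 pg/mL final TGF-beta. Unstimulated wells served as the full-inhibition control; stimulated DMSO wells = 0%.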
# Numbers stand for hits; . = inactive; ? = inconclusive; / = no result given. A selection: hits, their analogues and other compounds. The true share with any hit is near 6.5%. Unless noted, the call rests on the fitted dose curve; in most records, active means well fitted curve in the direction sought with a large enough effect; inconclusive means small, poorly fitted or top-dose-only effect, or another doubt; inactive means no such curve, though single readings can be large; an effect the other way counts as inactive or inconclusive.
SMILES,HT1080 IDH1KD tx,HT1080-NT tox,HepG2 viability,Giardia kill,IL1B secr inh,TGFb inhibitor
Cc1ccc(/C=N/NC(=O)Cn2cncn2)cc1,.,.,.,.,.,.
CNC(=O)c1cnn(-c2nc(-c3ccc(OC)cc3)cs2)c1C(F)(F)F,.,.,.,.,.,.
Nc1[nH]n(-c2ccccc2)c(=O)c1N=Nc1ccc2c(c1)OCCO2,.,.,.,.,-73,.
CC(=O)Nc1ccc(S(=O)(=O)N2CCCc3ccccc32)cc1,7.08µM,8.91µM,.,.,.,?
OC(c1cc(C(F)(F)F)nc2c(Cl)cc(Cl)cc12)C1CCCCN1 (stereo not given),?,?,.,.,-89,?
CC1=C(C#N)C(=O)NC(=O)/C1=C/c1ccc(-c2ccc(S(N)(=O)=O)cc2)o1,.,.,.,.,.,.
Cc1cc2cc(C)c3nnc(SCC(=O)NCc4ccc5c(c4)OCO5)n3c2cc1C,.,.,.,.,.,.
CC(=O)c1ccc(NC(=S)Nc2ccc(N3CCOCC3)cc2)cc1,.,.,.,.,.,.
N#Cc1ccccc1Cn1cc(/C=N/Nc2ccc([N+](=O)[O-])cn2)c2ccccc21,.,.,.,.,.,.
COCC(=O)Nc1sc2c(c1C(=O)OC)CCCC2,.,.,.,.,.,.
Cc1ccc(S[C@@H](CCN2CC[C@H](NC(=O)OCc3ccccc3)CCC2=O)c2ccccc2)cc1,.,.,.,.,.,10µM
N=c1n(CCO)c2ccccc2n1CCOc1ccc(F)cc1,/,/,.,/,/,.
O=C1ON=C(c2ccc(Cl)cc2)/C1=C/c1ccc(O)cc1,?,?,.,.,-102,?
Cc1cc([N+](=O)[O-])ccc1NCc1ccc2c(c1)OCCO2,.,.,.,.,-51.2,.
CC(C)Cn1nc(NC(=O)c2cccs2)c2cc3ccccc3nc21,.,.,.,.,.,?
COc1cccc(N2CCN(C(=O)c3ccc4c(Cl)c5c(nc4c3)CCCC5)CC2)c1,/,/,.,/,/,11.2µM
Cc1cccc2c(C(O)c3c[nH]c4c(C)cccc34)c[nH]c12,/,/,.,/,/,.
O=C(O)c1ccc(CN2C(=O)c3ccc(C(=O)O)cc3C2=O)cc1,.,.,.,.,.,.
CC(=O)Nc1cc2c(cc1[N+](=O)[O-])-c1ccc(F)cc1C2,.,.,.,.,-81,.
Nc1nn(-c2ccccc2)c(N)c1N=Nc1cccc(F)c1,5.8µM,16µM,.,.,.,?
COc1cccc(C2CC(c3ccccc3)Nc3ncnn32)c1 (stereo not given),.,.,.,.,.,.
Cc1ccccc1C(=O)Nc1ccc(N2CCCC2)cc1,.,.,.,.,-55.1,.
O=C(NCCNCc1ccc(F)cc1)c1ccco1,.,.,.,.,.,.
CN(C)CCNc1nc2sc3c(c2c(=O)n1-c1ccccc1)CCCCC3,?,?,14.1µM,.,/,.
COc1ccc(CCNCCC(=O)Nc2c(C)cc(C)cc2C)cc1OC,.,.,.,.,-64,.
SMILES,HT1080 IDH1KD tx,HT1080-NT tox,HepG2 viability,Giardia kill,IL1B secr inh,TGFb inhibitor
CC(C)Cn1c(N2CCN(CC(=O)Nc3ccc(Cl)cc3)CC2)nc2ccccc21,.,.,.,.,-85,?
CC[n+]1c(/C=C(\C)OC)sc2ccccc21,.,.,.,.,.,.
COC(=O)c1ccc2c(c1)C(NC(C)=O)CCc1cc(OC)c(OC)c(OC)c1-2 (stereo not given),?,0.0065µM,.,.,-72.6,?
CCN(C(=O)COC(=O)c1cncc(Br)c1)C1CCS(=O)(=O)C1 (stereo not given),.,.,.,.,.,.
CC(OC(=O)c1ccncc1)C(=O)Nc1cccc(Cl)c1 (stereo not given),.,.,.,.,.,.
CN(C)CCCN(C(=O)c1ccc(S(=O)(=O)N2CCc3ccccc32)cc1)c1nc2ccc(Cl)cc2s1,?,.,.,.,.,?
COc1cccc(-c2nc(NCc3ccco3)c3ccccc3n2)c1O,?,?,.,.,.,.
Cc1[nH]n(-c2ccc(Br)cc2)c(=O)c1/C=N/NC(=O)c1ccccc1,?,?,.,.,.,3.5µM
O=C(O)c1ccc2c3c(ncnc13)-c1ccccc1C2=O,?,?,1µM,?,.,0.79µM
CCN(CC)CCCNC(=O)c1ccc2c3n(nc2c1)-c1ccc(Cl)cc1CO3,.,.,.,.,-60.5,?
CCOc1ccc2nc(COC(=O)c3cccs3)c(C(=O)c3ccccc3)[n+]([O-])c2c1,.,.,.,.,.,.
O=C(CSc1ncc(-c2ccccc2)n1C1CCCC1)N1CCc2ccccc21,?,.,.,.,-61.4,?
CCOC(=O)N1CCN(C(=O)CCl)CC1,?,?,.,.,-92,.
O=C1C=C(NCc2ccco2)C2(CCCCC2)O1,.,.,.,.,.,.
CC(C)C[C@@H](CN1CCC[C@H]1CN1C(=O)C(=O)NC[C@@H]1Cc1ccc(O)cc1)N1C[C@H](Cc2ccccc2)N(CCc2ccccc2)C(=O)C1=O,.,.,/,/,?,/
CC(C)OC(=O)CN1C(=O)S/C(=C/c2ccc(N3CCCCC3)o2)C1=O,11µM,?,.,.,-104,.
CC(C)c1nnc(NC(=O)CCS(=O)(=O)c2nc(-c3cccs3)cc(C(F)(F)F)n2)s1,?,?,.,.,-110.4,14.1µM
O=S1(=O)CC(c2ccccc2)=NN=C(c2ccccc2)C1,.,.,.,/,.,.
O=C(NC1CCN(S(=O)(=O)c2cccc([N+](=O)[O-])c2)CC1)C1CCCCC1,.,.,.,.,.,.
COc1cc2nc(C3CCC3)nc(N3CCN(c4ccccn4)CC3)c2cc1OC,.,.,.,.,-99,.
COc1ccc(CCNc2nc(-c3ccncc3)cs2)cc1OC,.,.,.,.,.,?
Cc1ccc2cc(CN(CCN(C)C)C(=O)Nc3ccc(Cl)cc3)c(=O)[nH]c2c1,.,?,.,.,/,.
CCn1nc(-c2ccc(C)cc2)nc2c(=O)n(C)c(=O)nc1-2,/,/,0.71µM,-102,/,0.5µM
Cc1ccc(S(=O)(=O)N2CCC(=O)N([C@H](COCc3ccc(Cl)cc3)Cc3ccccc3)CC2)cc1,.,.,/,/,.,/
CC(C)(C)c1ccccc1OCCCCCn1ccnc1,?,?,.,.,-98,?
